# In the supplement of paper PMC10121225:
# Counter-ions that a name gives are not always drawn.
# Test system: hN + hpA co-culture (H1 iNGN2 human neurons + human primary astrocytes)
# Experiment: presynaptic density (SYNAPSIN1 puncta per MAP2 neurite area), Z-score vs DMSO controls; higher = more presynaptic puncta (synapse-promoting)
# Details: 3 µM; 72 h
# 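Also: immunostained co-cultures imaged by high-content microscopy, Z-score per plate against mean and SD of 0.1% DMSO wells, compounds added on differentiation day 18, analysed day 21.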
row,SMILES,presynaptic density (Z-score)
1,CC1(C)CCC(c2ccc(Cl)cc2)=C(CN2CCN(c3ccc(C(=O)NS(=O)(=O)c4ccc(N[C@H](CCN5CCOCC5)CSc5ccccc5)c(S(=O)(=O)C(F)(F)F)c4)cc3)CC2)C1,0.29
2,Nc1cccc(-c2cc3c(Oc4cccc(O)c4)ncnc3[nH]2)c1,0.148
3,COC1CC2CCC(C)C(O)(O2)C(=O)C(=O)N2CCCCC2C(=O)OC(C(C)CC2CCC(OP(C)(C)=O)C(OC)C2)CC(=O)C(C)C=C(C)C(O)C(OC)C(=O)C(C)CC(C)C=CC=CC=C1C (stereo not drawn) [Ridaforolimus (Deforolimus],0.509
4,Cc1ccccc1C(=O)Nc1ccc(C(=O)N2CCCC(O)c3cc(Cl)ccc32)c(C)c1 (stereo not drawn) [Tolvaptan],0.77
5,Cc1cc(C(C)(C)C)c(O)c(C)c1CC1=NCCN1 [Oxymetazoline HCl],-0.235
6,Cc1cc(Nc2cc(N3CCN(C)CC3)nc(Sc3ccc(NC(=O)C4CC4)cc3)n2)n[nH]1,-2.31
7,CS(=O)(=O)c1cccc(CNc2nc(Nc3ccc4c(c3)CCC(=O)N4)ncc2C(F)(F)F)c1,1.04
8,COc1ccc2cc(-c3nc(-c4ccc([S+](C)[O-])cc4)[nH]c3-c3ccncc3)ccc2c1 (stereo not drawn) [Tie2 kinase inhibitor],-0.787
9,O=c1oc2cc(O)ccc2s1,-0.113
10,CC(C)(F)C[C@H](N[C@@H](c1ccc(-c2ccc(S(C)(=O)=O)cc2)cc1)C(F)(F)F)C(=O)NC1(C#N)CC1 [Odanacatib (MK-0822)],-0.252
11,CC(C=CC(=O)NO)=CC(C)C(=O)c1ccc(N(C)C)cc1 (stereo not drawn) [Trichostatin A (TSA)],11.2
12,Cc1cc(-c2ccc(CC(=O)Nc3ccc(-c4cccnc4)cc3)cc2)ccn1,0.0884
13,C[C@@H](NCCCc1cccc(C(F)(F)F)c1)c1cccc2ccccc12 [Cinacalcet HCl],-1.05
14,C[C@H](CS)C(=O)N1CCC[C@H]1C(=O)O [Captopril],-1.61
15,O=C(Nc1cccc(Cl)c1)c1ccccn1,0.851
16,COc1ccc(C(=O)Nc2sc3c(c2C(N)=O)CCCC3)cc1OC,0.457
17,COc1cc2nc(N3CCN(C(=O)C4COc5ccccc5O4)CC3)nc(N)c2cc1OC (stereo not drawn) [Doxazosin mesylate],0.0192
18,COc1ccc(CC(C)NCC(O)c2ccc(O)c(NC=O)c2)cc1 (stereo not drawn),0.254
19,COc1ccc(COc2ccc(Cc3cnc(N)nc3N)cc2OC)cc1,-0.788

row,SMILES,presynaptic density (Z-score)
1,COc1cc(Nc2ncc(F)c(Nc3ccc4c(n3)N(COP(=O)(O)O)C(=O)C(C)(C)O4)n2)cc(OC)c1OC [Fostamatinib (R788)],0.149
2,CC(C)NCCCn1c(Sc2cc3c(cc2I)OCO3)nc2c(N)ncnc21,-0.039
3,CC(CCc1ccccc1)NCC(O)c1ccc(O)c(C(N)=O)c1 (stereo not drawn) [Labetalol HCl],-0.733
4,N#CSc1cc(SC#N)c(N)nc1N,-0.815
5,COc1ccc(C2CNC(=O)C2)cc1OC1CCCC1 (stereo not drawn) [Rolipram],-0.353
6,Cc1[nH]c2ccccc2c1CCNCc1ccc(/C=C/C(=O)NO)cc1 [Panobinostat (LBH589)],4.81
7,Cn1c(N2CCCCS2(=O)=O)nc(C(=O)NCc2ccc(F)cc2)c(O)c1=O,-1.68
8,CC(NC(=O)c1ccccc1N=Cc1c(O)ccc2ccccc12)c1ccccc1 (stereo not drawn),0.165
9,O=C(NC(Cc1cc(=O)[nH]c2ccccc12)C(=O)O)c1ccc(Cl)cc1 (stereo not drawn),-0.611
10,O=C(Nc1cccc(Cl)c1)Nc1ncc(CCNc2ncnc3ccsc23)s1 [SNS-314 Mesylate],-0.232
11,C[C@@H]1CCN(C(=O)CC#N)C[C@@H]1N(C)c1ncnc2[nH]ccc12,-0.892
12,O=C(NC[C@H]1CN(c2ccc(N3CCOCC3=O)cc2)C(=O)O1)c1ccc(Cl)s1 [Rivaroxaban],-0.11
13,CC1=C(C(=O)Nc2cc3cn[nH]c3cc2F)C(c2ccc(C(F)(F)F)cc2)CC(=O)N1 (stereo not drawn),1.88
14,CCn1c(-c2nonc2N)nc2c(C#CC(C)(C)O)ncc(OC[C@H]3CCCNC3)c21,-0.664
15,COc1c(O)cc2c(c1O)[C@@H]1O[C@H](CO)[C@@H](O)[C@H](O)[C@H]1OC2=O,0.361
16,CCOC(=O)C1=C(COCCN)NC(C)=C(C(=O)OC)C1c1ccccc1Cl (stereo not drawn),-1.97
17,CC(C)CC(=O)Nc1n[nH]c2c1CN(C(=O)C1CCN(C)CC1)C2(C)C,-2.75
18,Cn1cnc2c(F)c(Nc3ccc(Br)cc3Cl)c(C(=O)NOCCO)cc21,0.953
19,CCc1c2c(nc3ccc(OC(=O)N4CCC(N5CCCCC5)CC4)cc13)-c1cc3c(c(=O)n1C2)COC(=O)C3(O)CC (stereo not drawn) [Irinotecan HCl Trihydrate_Selleck],-0.772
